This note sets out measurements from PubChem BioAssay.

Values joined by “and” are separate entries in the source; they are usually repeats but may differ in a detail not shown here. Equal values may be shown once. Records with an inconclusive call do not appear. Active and inactive are the calls of the source.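 Rule for the calls, unless noted: active = viability at or below 30% in both replicate assays; inconclusive = viability at or below 30% in just one of the two assays; inactive = the rest.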

Assay [1] is described as follows: reducers of endogenous Her2 protein level, primary screen, SKBR3 breast tumor cells, AlphaScreen, ATP viability (AID 461;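 active = Her2 level under about 52% in both replicate screens, with viability over 70% of control, limit read from the data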;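 for Her2 level: lower value means less Her2 protein in the cells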;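 for viability: percent of carrier control wells set as 100% viability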). Particulars: 18-24 h, measured here: SKBR3 viability, ATP luminescence, at 10 µM.
The target in assay [2] is Receptor tyrosine-protein kinase erbB-2 (Homo sapiens) (UniProt P04626). The assay is described as above. Particulars: 18-24 h, at 10 µM, stronger effect = lower value.
The nature of assay [3]: SK-BR-3 cell growth inhibitors, pilot screen, 24 h, human (AID 572;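 active = viability at or below 10% of carrier control in both of two separate runs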;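 note: compound exposure lasted between 18 and 24 h rather than exactly 24 h; 100% = carrier-treated control wells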). Particulars: SK-BR-3 viability, CellTiter-Glo luminescence, at 10 µM, stronger effect = lower value. (In general: ATP-based viability assays read luminescence as a measure of living cells.)
Assay [4] in a line: HUVEC growth inhibition – cell-based, human, primary screen (AID 575).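 Note: 100% = median of untreated cell wells with 0.1% DMSO on each plate.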 The following applies: HUVEC proliferation, CellTiter-Glo luminescence, 72 h; at 10 µM; stronger effect = lower value.
A short description of assay [5]: growth inhibitors of H69AR lung tumor, primary screen, human, duplicate replicates (AID 580;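 active = viability at or under a set limit in both replicates, limit being median viability minus 3 SD, cut at about 48% in these data, passing the limit was not always enough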;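 note: 100% = mean luminescence of untreated wells and 0% = no signal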). The following applies: H69AR lung tumor cells viability, ATP luminescence, 72 h; at 10 µM; stronger effect = lower value.
Assay [6] is described as follows: reversal of MRP1-mediated doxorubicin resistance, pilot screen, H69AR cells, doxorubicin co-treatment (AID 601;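 active = viability loss from added drug above about 55%, and viability with drug at most 40%, in both replicates, limit read from the data, passing the limit was not always enough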). The following applies: CellTiter-Glo, 72 h, at 10 µM; for differential viability (reversal): stronger effect = higher value.
A short description of assay [7]: viability gain of MRP-1-high H69AR cells under doxorubicin, pilot screen, MRP-1 activator project, CellTiter-Glo, duplicate (AID 807;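 active = viability increase at or above a cutoff of the median across tested compounds plus 3 SD, cut at about 8.5% in these data, passing the limit was not always enough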;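 note: compound pretreatment 18-22 h then 72 h combined with doxorubicin; 0% = doxorubicin alone and 100% = vehicle without doxorubicin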). The following applies: H69AR viability with doxorubicin, CellTiter-Glo luminescence; at 10 µM; stronger effect = higher value.
Assay [8] in a line: growth suppression of beta-catenin knockout HCT116, pilot screen, human colon tumor cells (AID 823;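 active = cell viability at or below a set limit in both duplicate runs, the limit being the all-compound median minus 4 SD, cut at about 23% in these data, passing the limit was not always enough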;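 note: 0% = wells killed by 20 µM Hyamine and 100% = untreated DMSO cell wells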). Particulars: CellTiter-Glo, 60 h, at 10 µM, stronger effect = lower value.
Assay [9] is described as follows: growth suppression of PTEN-deleted HCT116, pilot screen, cell-based, HCT116 clonal line, CellTiter-Glo (AID 824;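 active = viability at or below 27.92% in each of two runs, the all-compound median minus 4 SD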;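 note: 0% = 20 µM Hyamine control and 100% = vehicle cell control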). The following applies: 60 h, at 10 µM, stronger effect = lower value.
Assay [10] in a line: inhibitors of the yeast RAM network, pilot screen, dse1pr::URA3 reporter, 5-FOA selection (AID 869;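 active = inhibition over a set limit, the all-compound mean plus 3 SD, in both replicate runs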;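 note: 0% = DMSO wells with no growth and 100% = 10 µM 1-NA-PP1 with full growth; RAM network block rescues cells from 5-FOA so hits raise OD615 growth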). The following applies: S. cerevisiae dse1pr::URA3 5-FOA growth, OD615, 2 d; at 10 µM; stronger effect = higher value; strain carries analog-sensitive mutant Cbk1 kinase.
Assay [11] can be described thus: RAM signaling pathway blockade in yeast – S. cerevisiae, Pdr1DBD-CYC8 efflux-inhibited sensitized strain, primary screen (AID 1298;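 active = RAM network inhibition above 8.4% in each of two replicates, 3 SD over the compound average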;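 note: 0% = DMSO untreated cells without growth and 100% = 10 µM 1-NA-PP1 full growth; higher means more yeast growth rescued from 5-FOA killing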). Particulars: S. cerevisiae cbk1-as DSE1-URA3 strain, 5-FOA growth OD615, 2 d; at 50 µM; stronger effect = higher value.
[12] abbreviates: H69AR cells + 2 uM doxorubicin, measured here: viability with 2 uM doxorubicin, stronger effect = lower value.
Setting [13] is: H69AR cells, compound alone cytotoxicity.

Broadly, the viability is a read-out of living cells in per cent, often relative to untreated cells. One may read the inhibition as the percentage by which the read-out fell short of the control.

Chain of Receptor tyrosine-protein kinase erbB-2 (Homo sapiens) (P04626 whole entry, looked up): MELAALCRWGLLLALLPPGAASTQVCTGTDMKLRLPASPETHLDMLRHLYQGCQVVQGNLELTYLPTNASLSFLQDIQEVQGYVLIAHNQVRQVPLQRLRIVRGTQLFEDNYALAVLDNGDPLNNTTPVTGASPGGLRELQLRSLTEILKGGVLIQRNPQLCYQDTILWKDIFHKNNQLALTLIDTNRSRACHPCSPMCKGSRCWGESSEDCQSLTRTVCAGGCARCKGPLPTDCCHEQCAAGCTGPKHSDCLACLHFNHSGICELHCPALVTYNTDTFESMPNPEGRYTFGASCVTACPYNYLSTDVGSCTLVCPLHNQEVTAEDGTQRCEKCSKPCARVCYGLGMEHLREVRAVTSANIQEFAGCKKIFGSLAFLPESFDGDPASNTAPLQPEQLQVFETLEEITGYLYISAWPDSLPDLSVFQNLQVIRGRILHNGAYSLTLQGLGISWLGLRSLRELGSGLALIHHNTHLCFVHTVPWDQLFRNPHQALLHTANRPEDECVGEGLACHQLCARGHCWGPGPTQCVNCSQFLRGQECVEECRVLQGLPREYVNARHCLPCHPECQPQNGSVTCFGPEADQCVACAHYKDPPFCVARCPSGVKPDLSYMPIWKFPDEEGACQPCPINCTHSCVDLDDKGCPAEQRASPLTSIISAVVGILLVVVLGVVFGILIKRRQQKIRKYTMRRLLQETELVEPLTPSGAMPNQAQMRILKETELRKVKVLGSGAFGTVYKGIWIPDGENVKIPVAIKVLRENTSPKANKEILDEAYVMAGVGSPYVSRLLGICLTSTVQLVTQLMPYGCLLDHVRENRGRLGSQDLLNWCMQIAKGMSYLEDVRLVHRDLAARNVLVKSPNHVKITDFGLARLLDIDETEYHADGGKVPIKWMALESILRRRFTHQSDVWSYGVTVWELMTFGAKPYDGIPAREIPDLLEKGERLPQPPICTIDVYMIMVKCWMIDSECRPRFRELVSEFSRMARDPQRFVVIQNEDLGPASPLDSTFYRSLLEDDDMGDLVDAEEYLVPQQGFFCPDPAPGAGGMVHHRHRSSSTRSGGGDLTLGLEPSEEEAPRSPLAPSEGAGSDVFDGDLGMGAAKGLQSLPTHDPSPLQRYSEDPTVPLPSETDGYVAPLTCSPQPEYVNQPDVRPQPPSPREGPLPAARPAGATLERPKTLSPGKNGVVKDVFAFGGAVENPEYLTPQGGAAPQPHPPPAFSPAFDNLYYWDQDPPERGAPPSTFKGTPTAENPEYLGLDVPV

`Nc1ccc2[nH]ncc2c1`: the viability was 80.5% in [1]; 80.5% (inactive) in assay [3]; 84.1% (inactive) in assay [4]; 100% (inactive) in [5]; 107% in [6] (setting [12]); 100% in [6] (setting [13]). In addition, the Her2 level in assay [2] was 106% (inactive). Besides, the differential viability (reversal) in [6] (H69AR cells + 2 uM doxorubicin) is -6.96% (inactive).

`NS(=O)(=O)c1cc2c(cc1Cl)NC(C(Cl)Cl)NS2(=O)=O` (centres undefined): the viability was 102% in assay [1]; 102% (inactive) in assay [3]; 106% (inactive) in [4]; 93.9% (inactive) in [5]; 104% in assay [6] (setting [12]); 93.9% in assay [6] (setting [13]). Moreover, the Her2 level in [2] was 112% (inactive). The differential viability (reversal) in assay [6] (H69AR cells + 2 uM doxorubicin) was -9.8% (inactive).

Consider `c1ccc(CN(CC2=NCCN2)c2ccccc2)cc1`, for which the viability in [1] is 91.5% and 100%; in assay [3] it was 91.5% (inactive) and 100% (inactive); in [4], 94.1% (inactive) and 87.9% (inactive); in assay [5] it was 93.2% (inactive) and 96.6% (inactive); in [6] (setting [12]), 86.6% and 97.9%; in assay [6] (setting [13]), 93.2% and 96.6%. Also, the Her2 level in assay [2] was 114% (inactive) and 91.5% (inactive). Besides, the differential viability (reversal) in assay [6] (H69AR cells + 2 uM doxorubicin) is 6.63% (inactive) and -1.34% (inactive).

With `CC(=O)NS(=O)(=O)c1ccc(N)cc1`, the viability in assay [1] is 118%; in assay [3], 118% (inactive); in assay [4], 90% (inactive); in assay [5], 102% (inactive); in assay [6] (setting [12]), 95.4%; in assay [6] (setting [13]), 102%. Also, the Her2 level in assay [2] is 124% (inactive). Also, in assay [6] (H69AR cells + 2 uM doxorubicin), the differential viability (reversal) was 6.32% (inactive).

For `CCCOc1ccc(C(=O)Nc2cc(-c3nn4c(C)nnc4s3)ccc2C)cc1`, the viability increase in assay [7] is -3.69% (inactive). The viability is 101% (inactive) in assay [8] and 92.9% (inactive) in [9]. The inhibition in assay [10] was 1.7% (inactive). For the same compound, the RAM network inhibition in assay [11] was 3.75% (inactive).

On to `O=C(O)c1cccnc1Nc1cccc(C(F)(F)F)c1`, for which the viability in [1] was 100%; in assay [3], 100% (inactive); in assay [4] it was 86.4% (inactive); in assay [5] it was 108% (inactive); in [6] (setting [12]), 94.5%; in [6] (setting [13]), 108%. Further, in assay [2], the Her2 level was 98.5% (inactive). For the same compound, in assay [6] (H69AR cells + 2 uM doxorubicin), the differential viability (reversal) is 13.5% (inactive).

For the compound `COC(=O)CSCc1nc2ccccc2[nH]c1=O`, the viability increase in [7] was -2.15% (inactive). The viability in assay [8] was 101% (inactive); in assay [9], 94.8% (inactive). Besides, the inhibition in assay [10] was 0.08% (inactive). The RAM network inhibition in [11] is 1.09% (inactive).

As to `CCCn1c(=O)[nH]c(=O)c2[nH]cnc21`, the viability in assay [1] is 104%; in assay [3], 104% (inactive); in assay [4] it was 98.1% (inactive); in assay [5] it was 100% (inactive); in assay [6] (setting [12]), 96.7%; in [6] (setting [13]), 100%. Moreover, the Her2 level in assay [2] is 92% (inactive). For the same compound, the differential viability (reversal) in [6] (H69AR cells + 2 uM doxorubicin) was 3.64% (inactive).

As for `N[C@@H](Cc1cc(I)c(Oc2ccc(O)c(I)c2)c(I)c1)C(=O)O`, the viability in assay [1] was 100%; in assay [3] it was 100% (inactive); in assay [4], 86.9% (inactive); in assay [5], 97.6% (inactive); in assay [6] (setting [12]) it was 90.8%; in [6] (setting [13]), 97.6%. For the same compound, in assay [2], the Her2 level is 87% (inactive). The differential viability (reversal) in assay [6] (H69AR cells + 2 uM doxorubicin) is 6.87% (inactive).

`COc1ccc([C@@H]2Sc3ccccc3N(CCN(C)C)C(=O)[C@@H]2OC(C)=O)cc1`: the viability in assay [1] is 76%; in assay [3] it was 76% (inactive); in assay [4], 100% (inactive); in assay [5] it was 92.1% (inactive); in assay [6] (setting [12]), 103%; in [6] (setting [13]), 92.1%. Moreover, in assay [2], the Her2 level is 106% (inactive). Besides, the differential viability (reversal) in assay [6] (H69AR cells + 2 uM doxorubicin) is -11.2% (inactive).

On to `O=C1C(=C2CCCCC2)SC(=S)N1Cc1ccco1`, for which, in assay [7], the viability increase is -4.02% (inactive). The viability is 80.2% (inactive) in assay [8] and 84.4% (inactive) in [9]. In addition, the inhibition in [10] was 0.825% (inactive). Further, in [11], the RAM network inhibition was 2.66% (inactive).

With `CCC(NC(C)C)C(O)c1ccc(O)c2[nH]c(=O)ccc12` (centres undefined), the viability in [1] was 108%; in assay [3], 108% (inactive); in assay [4], 107% (inactive); in assay [5], 94.4% (inactive); in assay [6] (setting [12]) it was 82.7%; in assay [6] (setting [13]), 94.4%. Moreover, in assay [2], the Her2 level is 94.5% (inactive). For the same compound, in assay [6] (H69AR cells + 2 uM doxorubicin), the differential viability (reversal) is 11.7% (inactive).

Turning to `c1cn2cc(-c3ccc4c(c3)OCO4)nc2s1`, the viability increase in [7] is 1.35% (inactive). The viability in assay [8] is 99.7% (inactive); in assay [9] it was 90.7% (inactive). The inhibition in assay [10] was 1.96% (inactive). Further, the RAM network inhibition in assay [11] is 0.64% (inactive).

As for `O=C(O)c1cc(=O)c2c(OCC(O)COc3cccc4oc(C(=O)O)cc(=O)c34)cccc2o1`, the viability in assay [1] is 102%; in assay [3], 102% (inactive); in [4], 121% (inactive); in assay [5], 106% (inactive); in assay [6] (setting [12]), 91.5%; in assay [6] (setting [13]) it was 106%. Further, in assay [2], the Her2 level is 102% (inactive). Also, the differential viability (reversal) in assay [6] (H69AR cells + 2 uM doxorubicin) is 14.7% (inactive).

For the compound `CN(CCO)CC(O)Cn1cnc2c1c(=O)n(C)c(=O)n2C` (centres undefined) (tested in a mixture with another compound), the viability in assay [1] is 87%; in [3], 87% (inactive); in assay [4] it was 94.1% (inactive); in [5] it was 83.6% (inactive); in [6] (setting [12]), 85.9%; in assay [6] (setting [13]), 83.6%. Besides, the Her2 level in assay [2] was 88.5% (inactive). Besides, in assay [6] (H69AR cells + 2 uM doxorubicin), the differential viability (reversal) is -2.31% (inactive).

Turning to `CC(C)(S)[C@@H](N)C(=O)O`, the viability in [1] was 102%; in [3], 102% (inactive); in assay [4], 106% (inactive); in assay [5], 110% (inactive); in [6] (setting [12]) it was 94.3%; in [6] (setting [13]), 110%. The Her2 level in [2] is 93% (inactive). In [6] (H69AR cells + 2 uM doxorubicin), the differential viability (reversal) is 15.4% (inactive).

`COc1ccccc1N1CCN(C(CNC(=O)c2ccco2)c2cccnc2)CC1` (centres undefined): the viability increase in assay [7] is -2.37% (inactive). Moreover, the viability was 85% (inactive) in assay [8] and 77% (inactive) in assay [9]. The inhibition in assay [10] was 2.23% (inactive). In addition, in assay [11], the RAM network inhibition was -0.32% (inactive).

For `Cc1ncc([N+](=O)[O-])n1CCO`, the viability in assay [1] is 99.5%; in assay [3] it was 99.5% (inactive); in [4], 103% (inactive); in assay [5], 105% (inactive); in assay [6] (setting [12]) it was 96.7%; in assay [6] (setting [13]) it was 105%. In assay [2], the Her2 level is 108% (inactive). Besides, the differential viability (reversal) in assay [6] (H69AR cells + 2 uM doxorubicin) was 8.66% (inactive).

For `COc1ccc(NC(=O)CC2SC(=Nc3ccccc3)NC2=O)c(OC)c1` (centres undefined), in [7], the viability increase was 2.03% (inactive). For the same compound, the values for the viability in [8] and in assay [9] were 93.4% (inactive) and 92% (inactive), respectively. In addition, in assay [10], the inhibition is 2.23% (inactive). Further, in [11], the RAM network inhibition was 7.78% (inactive).
